PubChem BioAssay (NCATS)
Results filed as inconclusive are left out. Entries that show only a call come without a potency. The source made the active and inactive calls. Calls follow the shape of the dose curve; as a rule, active = well fitted cell-killing curve with a large enough effect; inconclusive = small, poorly fitted or top-dose-only effect; inactive = flat fitted curve, though single readings scatter. Numbered stars: 1 amine (or outer) side, 2 acyl side, 3 side chain; on linkers, the order of the positions; unused ones are H or OH. Bridge positions count the residues as written; N and C are the ends. Square brackets hold non-standard residues; d marks the D form. Peptide text beside a SMILES is read from it. I, II: the chains in the order shown. Actinocin(9to1) = Cc1c2oc3c(C)ccc(C(=O)[*:1])c3nc-2c(C(=O)[*:2])c(N)c1=O; NMeV = CN[C@H](C(=O)O)C(C)C; Sar = CNCC(=O)O
Potency is read from the fitted curve at half-maximal effect.

Assay: Cell Viability - LYMP1-002 - Assay at 40 hr (AID 994); also: nearly all actives have a fitted effect of over 60% in size
Details: LYMP1-002 lymphoblastoid cell viability; series mostly up to 92.2 µM
Description: NIH Chemical Genomics Center [NCGC]
NIH Molecular Libraries Screening Centers Network [MLSCN]
National Institutes of Environmental Health Sciences [NIEHS]
National Toxicology Program [NTP]
We have developed a 1536-well cell-based assay for quantitative high throughput screening (qHTS) against a number of cell lines to determine in vitro cytotoxicity of small molecules. This particular assay uses a human lymphoblastoid cell line (LYMP1-002) purchased from Coriell Institute for Medical Research.
NCGC Assay Protocol Summary:
The CellTiter-Glo luminescent cell viability assay (Promega) is a homogeneous method to measure the number of viable cells in culture. The end point readout of this assay is based on quantitation of intracellular ATP, an indicator of metabolic activity, using the luciferase reaction. Luciferase catalyzes the oxidation of beetle Luciferin to oxyluciferin and light in the presence of ATP. The luminescent signal is proportional to amount of ATP present.
Using the CellTiter-Glo luminescent cell viability assay, the amount of cellular ATP was measured in the lymphoblastoid cell line with complete culture medium following compound treatment for 40 hours. The assay was performed in opaque white Kalypsys 1536-well plates. In the screen, tetraoctylammonium bromide was used as positive control. Library compounds were measured for their ability to cause acute toxicity in the cell line, as reflected by a decrease in intracellular ATP levels, in a concentration-dependent manner. […] AC50 values were determined from concentration-response data modeled with the standard Hill equation.
qHTS protocol for CellTiter Glo lymphoblastoid cellular assay
[Step] [Parameter] [Value] [Description]
1. Reagent; 5 uL; 2500 lymphoblastoid cells/well
2. Time; 5 hr; 37 C incubation
4. Controls; 23 nL; Tetraoctylammonium bromide 6.4pM to 92 uM
5. Time; 40 hr; 37 C incubation
6. Reagent; 5 uL; CellTiter Glo reagent
7. Time; 30 min; Room Temperature
8. Detection; Luminescence; Viewlux plate reader
Keywords: cell viability, cytotoxicity, lymphoblastoid cell line, luminescence, NTPHTS, NTPHTS_NCGC, NIEHS, DSSTox, MLSMR, MLSCN, NIH Roadmap, qHTS, NCGC
In the case of CC/C(=C(/CC)c1ccc(O)cc1)c1ccc(O)cc1, the Potency is reported as “inactive”.
With COc1cccc2c1C(=O)c1c(O)c3c(c(O)c1C2=O)C[C@@](O)(C(C)=O)C[C@@H]3O[C@H]1C[C@H](N)[C@H](O)[C@H](C)O1 the Potency was 1 µM (active).
For O=c1ccc2ccccc2o1, the Potency was “inactive”.
For CN(C)/N=N/c1nc[nH]c1C(N)=O, the Potency was “inactive”.
With CC(=O)Oc1ccc(C(c2ccc(OC(C)=O)cc2)c2ccccn2)cc1 the Potency was “inactive”.
In the case of NC(=NCCCCCCN=C(N)/N=C(\N)Nc1ccc(Cl)cc1)/N=C(\N)Nc1ccc(Cl)cc1, the Potency is reported as 39.8 µM (active).
In the case of CCCCCCc1ccc(O)cc1O, the Potency is reported as “inactive”.
In the case of C[C@]12CC[C@@H]3c4ccc(O)cc4CC[C@H]3[C@@H]1CC[C@@H]2O, the Potency is reported as “inactive”.
For Cc1c2oc3c(C)ccc(C(=O)N[C@@H]4C(=O)N[C@H](C(C)C)C(=O)N5CCC[C@H]5C(=O)N(C)CC(=O)N(C)[C@@H](C(C)C)C(=O)O[C@@H]4C)c3nc-2c(C(=O)N[C@@H]2C(=O)N[C@H](C(C)C)C(=O)N3CCC[C@H]3C(=O)N(C)CC(=O)N(C)[C@@H](C(C)C)C(=O)O[C@@H]2C)c(N)c1=O (I: T[dV]P[Sar][NMeV] / II: T[dV]P[Sar][NMeV]; ester I:1-I:C, II:1-II:C; linker I:N-II:N via Actinocin(9to1)), the Potency was 0.0032 µM (active).
For COc1cccc2c1C(=O)c1c(O)c3c(c(O)c1C2=O)C[C@@](O)(C(=O)CO)C[C@@H]3O[C@H]1C[C@H](N)[C@H](O)[C@H](C)O1, the Potency was 0.794 µM (active).
For C=CCc1ccc(O)c(OC)c1, the Potency was “inactive”.
With Oc1c(I)cc(Cl)c2cccnc12 the Potency was 50.1 µM (active).
For Oc1c(Cl)cc(Cl)cc1Sc1cc(Cl)cc(Cl)c1O, the Potency was 50.1 µM (active).
In the case of Nc1ccc(C(=O)O)cc1, the Potency is reported as “inactive”.
For CC(O)C(=O)O (centres undefined), the Potency was “inactive”.
For O=C1OC(c2ccc(O)cc2)(c2ccc(O)cc2)c2ccccc21, the Potency was “inactive”.
For O=C(O)CCCCC(=O)O, the Potency was “inactive”.
With CC(=O)O[C@]1(C(C)=O)CC[C@H]2[C@@H]3C[C@H](C)C4=CC(=O)CC[C@]4(C)[C@H]3CC[C@@]21C the Potency was “inactive”.
With CC(C)(C)CC(C)(C)c1ccc(OCCOCC[N+](C)(C)Cc2ccccc2)cc1 the Potency was 39.8 µM (active).
